High-throughput results deposited in PubChem by National Center for Advancing Translational Sciences (NCATS).
A selection: hits, their analogues and other compounds. The true share with any hit is near 0.88%.
IL-2 act: activators of IL-2; AID 652025; activation, % (series mostly up to about 46 µM); IL-2 activation reporter assay, cell-based qHTS; stimulated with anti-CD3/CD4/CD28 beads; in transgenic mouse T cells; hit rate 0.065% among 360,000; in the data active means activation above about 50%; inconclusive means mostly about 30% to 49%; further: 0% is about no effect
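Unstimulated transgenic mouse T cells; 60-min compound exposure; bead-based TCR/CD4/CD28 stimulation; 18 h culture, 37 degrees C; dual fluorescence (EGFP, DsRed) plate cytometry.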
MBNL1-CUG inh: inhibitors of human MBNL1 binding to CUG repeat RNA. Potency, µM (top dose mostly 57.5 µM), without a hit: at the highest dose activity change, negative = inhibition, actives largely listed as inhibitors. hit rate 0.036% among 280,000. Q9NR56. AID 2675. TR-FRET MBNL1-His/biotin-(CUG)12 binding, 665/545 ratio; active means well fitted inhibition curve with a large enough effect in the signal ratio, with a control signal flat, not every such curve was filed as active; inconclusive means small, poorly fitted or top-dose-only effect, or effect the other way, or a change in a side signal; inactive means no such curve, though single readings can be large or run the other way; the % refers to the signal ratio; further: potency means the concentration at half of the fitted maximal effect; on the % scale 0 is the no-effect control and ±100 the full control effect
Target sequence (Q9NR56 whole entry, looked up): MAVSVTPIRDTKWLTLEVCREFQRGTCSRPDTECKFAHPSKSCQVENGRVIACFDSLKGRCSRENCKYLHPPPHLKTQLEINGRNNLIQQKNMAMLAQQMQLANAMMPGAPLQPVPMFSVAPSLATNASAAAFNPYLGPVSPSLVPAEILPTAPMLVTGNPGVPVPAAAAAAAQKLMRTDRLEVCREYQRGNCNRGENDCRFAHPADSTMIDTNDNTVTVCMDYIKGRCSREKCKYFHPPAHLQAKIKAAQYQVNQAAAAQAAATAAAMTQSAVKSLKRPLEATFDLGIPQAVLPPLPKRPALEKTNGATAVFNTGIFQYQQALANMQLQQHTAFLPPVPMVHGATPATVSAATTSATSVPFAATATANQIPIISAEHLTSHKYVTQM
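Compounds (final 92 nM to 58 uM) are added to His-tagged MBNL1 and biotin-(CUG)12, then terbium anti-His antibody and streptavidin-XL665 (5 nM final). After 60 min at room temperature, the 665/545 nm ratio is read.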
TRHR enhancer: allosterically enhances the human TRH receptor | hit rate 0.66% among 360,000 | P34981 | enhancement, % at 2 µM | TRHR cells, fluo-8 calcium fluorescence, EC20 TRH enhancement; in the data active means enhancement above about 30%; further: 0% is about no effect
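Enhancer read-out: after compound pinning and an initial kinetic agonist-mode read, an EC20 of TRH (10 nM final) was injected and fluo-8 calcium signal (Ex 480/Em 530) followed at 1 s/cycle for 100 cycles in TRHR-expressing cells.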
TRHR agonist: agonists of human TRH receptor; activation, % at 2 µM; TRHR cells, calcium flux fluo-8, FDSS agonist mode; hit rate 0.18% among 360,000; in the data active means activation above about 30%; further: 0% is about no effect
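Fluo-8-loaded TRHR cells; 10 s baseline, compound added, kinetic Ca2+ fluorescence read 1/s, agonist mode.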
CBFb RUNX1 block: blocks binding between human CBF-beta and RUNX1. 230,000 tested, under 10 active. Q01196+Q13951. AlphaScreen CBFb-His/RUNX1-biotin binding, biochemical. Potency, µM (top dose mostly 59.8 µM), inactives show top-dose activity, negative = inhibition, hits mostly inhibitors; further: % of control where 0% means no effect
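Proteins preincubated together for 20 min at RT before compound addition; 15 min later, nickel and streptavidin beads were added and left 90 min prior to AlphaScreen measurement.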
Epigenetic derep: derepresses silenced GFP reporter in murine cells; hit rate 0.2% among 280,000; Potency, µM (highest dose often 53.9 µM), for the others: top-dose GFP activation, actives largely listed as activators; murine LDR cells, GFP reporter derepression, 30 h; further: potency means the concentration at half of the fitted maximal effect; % of control where 0% means no effect; nearly all actives have a fitted effect of over 60% in size
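Murine LDR cells bearing a silenced CMV-driven GFP reporter were exposed to compound for 30 h at 37 C. After PBS washes, GFP-positive cells (20-120 um objects) counted by laser-scanning microplate cytometry.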
The depositor's hits bear a star; ? = inconclusive; nt = not tested or not shown; [ ] = remark or other dose. Unless noted, the call rests on the fitted dose curve; in most records, active means well fitted curve in the direction sought with a large enough effect; inconclusive means small, poorly fitted or top-dose-only effect, or another doubt; inactive means no such curve, though single readings can be large; an effect the other way counts as inactive or inconclusive.

SMILES	IL-2 act	MBNL1-CUG inh	TRHR enhancer	TRHR agonist	CBFb RUNX1 block	Epigenetic derep
Oc1ccc(Cl)cc1CN1CCN(Cc2ccccc2)CC1	-2	2%	31*	1	3%	-1%
O=[N+]([O-])c1ccc(N2CCCCCC2)c2nonc12	-2	?	15	142*	nt	nt
CN(C)c1ccc(N=Cc2c(O)n(CCC3=CCCCC3)c(=O)[nH]c2=O)cc1	206*	0%	-4	1	3%	?
C=CCn1c(O)c(C=Nc2ccc(N(CC)CC)cc2)c(=O)[nH]c1=O	16	?	8	11	-1%	?
COc1ccc(OC)c(N=Cc2c(O)n(Cc3ccccc3)c(=S)[nH]c2=O)c1	80*	nt	-2	24	-5%	?
O=S(=O)(Cl)c1ccccc1	nt	nt	nt	nt	28%[21.7 µM]	nt
O=[N+]([O-])c1ccc(NCc2ccccc2)c2nonc12	-5	?	-28	215*	4%	22µM*
CCCC(=O)Cl	nt	nt	nt	nt	4%[21.7 µM]	nt
CCCCCCCC/C=C\CCCCCCCC(=O)OC[C@@H](COP(O)(O)=S)OC	nt	nt	nt	nt	-22%	nt
Cn1c(NN=O)nc2ccccc21	-4	15%	-4	0	-3%	11µM*
O=c1cc(C(F)(F)F)c2cc3c4c(c2o1)CCCN4CCC3	18	24%	6	240*	?	7.1µM*
CN1[C@@H]2CC[C@H]1CC(O[C@@H](c1ccccc1)c1ccc(Cl)cc1)C2 (some centres undefined)	nt	nt	nt	nt	-9%[21.7 µM]	1%
O=C1NC(=O)C(=C/C=C/c2coc3ccc(Br)cc3c2=O)C(=O)N1	nt	4%	10	41*	-20%	1%
O=c1[nH]c(=O)n(CCC2=CCCCC2)c(O)c1/C=N/Nc1ccccc1	3	-1%	-4	1	-4%	1%
Cc1cccc(-n2c(/C=C/c3ccccc3O)nc3ccccc3c2=O)c1	nt	nt	3	3	nt	1%
O=[N+]([O-])c1ccc(N2CCCCC2)c2ncccc12	0	?	-11	-1	-29%	-1%
COc1ccccc1-n1c(/C=C/c2ccc(O)cc2)nc2ccccc2c1=O	1	13%	39*	1	nt	nt
CN1/C(=C\C=C2C(=O)NC(=S)NC2=O)C(C)(C)c2ccccc21	25	?	6	175*	0%	18µM*
Cc1cc2c(C(F)(F)F)cc(=O)oc2c2c1NCCC2	2	0%	21	91*	8%	0%
O=[N+]([O-])c1ccc(Sc2nc3ccccc3o2)c([N+](=O)[O-])c1	-3	?	30*	-1	-5%	1%
Fc1ccccc1N1CCN(Cc2c(F)cccc2F)CC1	-1	-6%	37*	-1	-2%	-2%
COC(=O)C1=C(c2ccc(F)cc2OCc2ccccc2)C[C@@H]2CC[C@H]1N2C(=O)N1CCC(O)CC1	1	nt	37*	0	nt	nt
CC(C)c1cc2c(c(O)c1O)[C@@]1(C(=O)O)CCCC(C)(C)[C@@H]1CC2	nt	nt	nt	nt	-20%	?
Fc1cccc(F)c1CN1CCN(c2ccc(Cl)cc2)CC1	-3	2%	-7	-2	nt	nt
CC(C(=O)c1ccc2ccccc2c1)N1CCCCC1 (centres undefined)	1	23%	0	0	6%	-3%
SMILES	IL-2 act	MBNL1-CUG inh	TRHR enhancer	TRHR agonist	CBFb RUNX1 block	Epigenetic derep
CCC(=O)O[C@H]1CC[C@H]2[C@@H]3CCC4=CC(=O)CC[C@]4(C)[C@H]3CC[C@]12C	-1	nt	nt	nt	11%[21.7 µM]	1%[16.9 µM]
O=C(c1cc(F)ccc1F)C1CCCN(Cc2cc(Cl)ccc2O)C1 (centres undefined)	0	-4%	34*	0	nt	nt
CC(C)NC(C)C(=O)c1ccc2ccccc2c1 (centres undefined)	-2	7%	37*	1	6%	10%
COC(=O)C1=C(c2ccc(F)cc2OCc2ccccc2)C[C@@H]2CC[C@H]1N2C(=O)NCc1ccccc1	-1	nt	-9	0	nt	nt
Nc1ccc2ccc3cccc[n+]3c2c1	6	?	9	65*	nt	nt
COc1cc2c(cc1OC)[C@@H]1C(=O)c3ccc(OC)c(CC=C(C)C)c3OC1CO2 (some centres undefined)	nt	nt	nt	nt	nt	-2%
C[C@@H]1O[C@H](O[C@H]2C[C@@H](O)[C@@]3(CO)[C@H]4[C@@H](O)C[C@]5(C)[C@@H](C6=CC(=O)OC6)CC[C@]5(O)[C@H]4CC[C@]3(O)C2)[C@@H](O)[C@H](O)[C@@H]1O	nt	nt	nt	nt	-4%[21.7 µM]	-1%[16.9 µM]
COc1cc(/C=C/c2nc3ccccc3c(=O)n2-c2ccccc2O)ccc1O	-3	10%	10	36*	nt	nt
CCSC(=O)Cl	nt	nt	nt	nt	6%[21.7 µM]	nt
COC1C=CC23c4cc5c(cc4CN(CC2O)C3C1)OCO5 (centres undefined)	nt	nt	nt	nt	8%	?
CCN(CC)c1ccc(N=Cc2c(O)n(CCC3=CCCCC3)c(=O)[nH]c2=O)cc1	-2	5%	3	4	8%	22µM*
O=c1c(O)c(-c2ccc(O)c(O)c2)oc2cc(O)cc(O)c12	1	?	63*	6	?	2%
Cc1cccc(-n2c(/C=C/c3c(C)[nH]c4ccccc34)nc3ccccc3c2=O)c1	nt	nt	1	-2	nt	4µM*
CC[C@]1(O)CC(O[C@@H]2CC(N(C)C)C(O)C(C)O2)c2c(cc3c(c2O)C(=O)c2c(O)cccc2C3=O)C1C(=O)OC (some centres undefined)	nt	nt	nt	nt	-7%	6.3µM*
O=[N+]([O-])/C=C/c1ccccc1	nt	nt	nt	nt	-3%[21.7 µM]	nt
CN1CCN(Cc2nc3ccccc3n2C)CC1	-1	3%	-4	0	2%	0%
O=c1cc(-c2ccc(O)c(O)c2)oc2cc(O)cc(O)c12	0	?	1	0	?	0%
CCCOc1ccc2[nH]cc(C3=CCNCC3)c2n1	nt	nt	nt	nt	2%[21.7 µM]	-2%
O=C1NC(=O)C(=Cc2coc3ccccc3c2=O)C(=O)N1	1	4%	3	0	-7%	-3%
CCCCNC(=O)n1c(NC(=O)OC)nc2ccccc21	nt	nt	nt	nt	17%[21.7 µM]	nt
CCN(CC)c1ncnc2c1ncn2[C@@H]1O[C@@H](COP(=O)(O)OP(=O)(O)C(Br)(Br)P(=O)(O)O)[C@H](O)[C@H]1O	nt	nt	nt	nt	-12%[21.7 µM]	0%
CCCCn1c(O)c(/C(C)=N/NC(=O)Nc2ccccc2)c(=O)[nH]c1=O	0	nt	35*	0	-1%	6%
